Inconclusive results are not listed. Calls of active or inactive are those of the source. Calls come from the whole dose curve; as a rule, active = well fitted cell-killing curve with a large enough effect in the repeat runs; inconclusive = weak or mixed curves, or effect the other way; inactive = flat fitted curve, though single readings scatter.
Assay: qHTS RealTime-Glo MT Cell Viability Assay in HEK293 cells - 24 hour (AID 1224886); note: nearly all actives have a fitted effect of over 50% in size; for activity change, negative = cytotoxicity: top concentration of the series differs between compounds
Conditions: RealTime-Glo luminescence; series mostly up to 76.8 µM; activity change, negative = cytotoxicity: at the top concentration
From the text: National Center for Advancing Translational Sciences [NCATS]
NIH Chemical Genomics Center [NCGC]
U.S. Environmental Protection Agency [EPA]
National Institutes of Environmental Health Sciences [NIEHS]
National Toxicology Program [NTP]
U.S. Food and Drug Administration [FDA]
Measure of cell viability is critical in the cell-base assay. Analysis of cell viability is necessary for the characterization of cell responses to cytotoxic drugs and environmental stress. A RealTime-Glo MT Cell Viability Assay to monitor cell viability in real time of continues cell culture during 40 hours of compound treatment was used to screen Tox21 10K library compounds in Hek293 cells. The RealTime-Glo MT Cell Viability Assay is a nonlytic, homogeneous, bioluminescent method to measure cell viability in real time using a simple, plate-based method. The assay involves adding NanoLuc luciferase and a cell-permeant prosubstrate to cells in culture. Viable cells reduce the proprietary prosubstrate to generate a substrate for NanoLuc luciferase. This substrate diffuses from cells into the surrounding culture medium, where it is rapidly used by the NanoLuc Enzyme to produce a luminescent signal. The signal correlates with the number of viable cells, making the assay well suited for cytotoxicity studies.
Tox21 Assay Protocol Summary:
The mixture of Hek293 cell suspension and reagents were dispensed at 600cells/6 ul/well in 1536-well tissue culture treated black solid bottom plates using a Multidrop dispenser. After the assay plates were incubated at a 37 C/5% CO2 incubator for 5 hours, 23 nL of compounds dissolved in DMSO, positive and negative controls was transferred to the assay plate by a pintool work station. The plates were incubated at 37 C for 40 hours. The luminescence intensity were measured at 0h, 8h, 16h, 24h, 32h and 40h time points using ViewLux plate reader during compound treatment.
% is set by controls: 0 for no effect and ±100 for the full control effect; potency is the fitted concentration of half-maximal effect.

Compound | activity change, negative = cytotoxicity | Potency
O=C(Cl)c1cc(Cl)cc(Cl)c1 | -5.58% (inactive) | 
Nc1ncnc2c1ncn2[C@@H]1O[C@H](CO)[C@@H](O)[C@H]1O | 9.97% [at 35.3 µM] (inactive) | 
NCCOCCOCCN | 0.155% (inactive) | 
O=C(O)c1ccccc1[N+](=O)[O-] | 22.4% (inactive) | 
C[C@H](N)C(=O)N[C@@H](C)C(=O)NC1[C@H]2CN(c3nc4c(cc3F)c(=O)c(C(=O)O)cn4-c3ccc(F)cc3F)C[C@@H]12 (stereo not given in full) | 1.67% [at 35.3 µM] (inactive) | 
O=C(O)c1ccc2c(c1)nc(C(=O)NC1CCN(C3CC3)CC1)n2Cc1cc(-c2ccc(Cl)s2)on1 | 0.501% [at 15.8 µM] (inactive) | 
CCCCCO | 0.917% (inactive) | 
OCCc1ccncc1 | 1.06% (inactive) | 
CCC[Si](OC)(OC)OC | -2.61% (inactive) | 
CCCCCCCCC(=O)OCC(C)OC(=O)CCCCCCCC (stereo not given) | 10% (inactive) | 
SCCOCCOCCS | -19.8% (inactive) | 
CCc1ccc(C(=O)C(C)CN2CCCCC2)cc1 (stereo not given) | 3.38% [at 35.3 µM] (inactive) | 
CCCCOc1ccc(N)cc1 | 1.25% (inactive) | 
Nc1ccc(C(=O)Oc2ccccc2)c(O)c1 | -13.2% [at 35.3 µM] (inactive) | 
CC1(C)C(=O)NC(=O)N1CO | 8.48% (inactive) | 
O=[N+]([O-])c1cccc(I)c1 | -0.445% (inactive) | 
CCOc1cc(OCC)c(C(C)=O)cc1OCC |  | 19.2 µM (active)
CCCCCCCCCCCCSC#N | 0.687% (inactive) | 
CCCC(=O)OCCC(C)C | -0.639% (inactive) | 
CC(CN=Cc1ccccc1O)N=Cc1ccccc1O (stereo not given) | 3.18% (inactive) | 

Compound | activity change, negative = cytotoxicity | Potency
O=c1[nH][nH]c2ccccc12 | -25.4% (inactive) | 
C=C[Si](OCC)(OCC)OCC | 16% (inactive) | 
CCC(=O)O[C@]1(C(=O)COC)[C@@H](C)C[C@H]2[C@@H]3CCC4=CC(=O)C=C[C@]4(C)C3(F)[C@@H](O)C[C@@]21C (stereo not given in full) | -10.5% [at 35.3 µM] (inactive) | 
OCCOc1cccc(OCCO)c1 | 10.8% (inactive) | 
C=CCCC | 0.884% (inactive) | 
NC(=O)c1ccccc1 | -2.47% (inactive) | 
CCCC(=O)OCc1ccccc1 | 3.3% (inactive) | 
CCN(CC)CC(=O)OCC(=O)[C@@]1(O)CC[C@H]2[C@@H]3CCC4=CC(=O)CC[C@]4(C)[C@H]3[C@@H](O)C[C@@]21C | 0.787% [at 35.3 µM] (inactive) | 
CC1(COc2ccc(CC3SC(=O)NC3=O)cc2)CCCCC1 (stereo not given) | 0.357% [at 35.3 µM] (inactive) | 
Cc1ccc2ccccc2c1[N+](=O)[O-] | 1.95% (inactive) | 
Oc1ccc(CCNCCCCCCNCCc2ccccc2)cc1O |  | 23.9 µM (active)
CC(C)(C(=O)O)c1ccc(C(O)CCCN2CCC(C(O)(c3ccccc3)c3ccccc3)CC2)cc1 (stereo not given) | 1.61% [at 35.3 µM] (inactive) | 
CC(=O)c1cccnc1 | 1.26% (inactive) | 
Nc1nc(Cl)nc2c1ncn2[C@H]1C[C@H](O)[C@@H](CO)O1 | -1.65% (inactive) | 
CCCCCCC/C=C/C=O | -1.51% (inactive) | 
CCCCCCCCCCCCSCCOCCO | -13.8% [at 35.3 µM] (inactive) | 
CCCCOC(=O)CC#N | 4.34% (inactive) | 
CC(C)(C)c1ccc(CCC=O)cc1 | -1.28% (inactive) | 
Oc1ccc(Oc2ccccc2)cc1 |  | 16.5 µM (active)
CC(C)CCCCCOC(=O)CS | -0.903% (inactive) | 
